Mac1 fbg enh – enhancers of human CD11b/CD18 binding to fibrinogen. K562 CD11b/CD18 adhesion to fibrinogen, ATPlite luminescence. actives 0.07% (n = 93,000). P05107+P11215. activation, % at 10 µM;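 active means 10 µM primary screen giving 50% or more activity, confirmed by 40% or more on retest at that dose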
CYP2C9 inhib – human CYP2C9 inhibition | inhibition, % at 5 µM | P11712 | CYP2C9 Supersomes, luciferin-H conversion, luminescence | actives 20% (n = 96,000) | AID 777;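 active means blocking of liver enzyme CYP2C9 beyond about 50% at 5 µM, limit read from the data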
Target sequence (P11712 whole entry, looked up): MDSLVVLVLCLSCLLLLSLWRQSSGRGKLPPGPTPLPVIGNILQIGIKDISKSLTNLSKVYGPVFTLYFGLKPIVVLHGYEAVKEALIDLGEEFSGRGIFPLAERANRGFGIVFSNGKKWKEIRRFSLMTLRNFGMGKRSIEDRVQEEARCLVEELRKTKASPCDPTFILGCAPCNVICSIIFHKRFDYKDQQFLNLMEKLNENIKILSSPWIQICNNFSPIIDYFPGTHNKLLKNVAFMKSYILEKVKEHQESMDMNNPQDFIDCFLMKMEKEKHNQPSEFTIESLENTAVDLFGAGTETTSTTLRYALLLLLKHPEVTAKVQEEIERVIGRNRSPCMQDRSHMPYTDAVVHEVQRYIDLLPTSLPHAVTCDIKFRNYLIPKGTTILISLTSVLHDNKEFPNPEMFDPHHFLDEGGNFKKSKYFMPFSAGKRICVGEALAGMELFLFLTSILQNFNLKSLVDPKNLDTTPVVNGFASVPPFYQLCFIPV
CYP2C19 inh – human CYP2C19 inhibition; P33261; CYP2C19 Supersomes, luciferin-H EGE luminescence, 30 min; inhibition, % at 5 µM; actives 21% (n = 96,000); AID 778;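 active means CYP2C19 inhibition above a set limit at 5 µM in the primary screen, cut at about 50% in these data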;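 further: plate controls were negative control wells for no effect and 2.5 mM tranylcypromine positive control for full effect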
CYP2C9 act – CYP2C9 (human) activation | activation factor at 5 µM | actives 1.4% (n = 96,000) | recombinant CYP2C9, luciferin-H conversion, luminescence; active compounds read high; factor 1 = untreated enzyme, 0 = blocked | P11712;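 active means activation factor of 2 or more for CYP2C9 at a 5 µM dose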;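 further: 0 = sulfaphenazole-blocked wells and 1 = vehicle-only wells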
CYP2C19 act – cytochrome P450 2C19 (human) activation; P33261; recombinant CYP2C19, luciferin-H EGE luminescence; active compounds read high; 0 = fully inhibited enzyme, 1 = untreated enzyme; activation factor at 5 µM; 96,000 tested, under 10 active; AID 1025;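 active means activation factor of at least 2 at 5 µM in the primary screen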;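 further: 0 = wells with 2.5 mM tranylcypromine and 1 = vehicle-only wells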
CD11b adhes inh – blocks human CD11b/CD18 adhesion to fibrinogen | K562 CD11b/CD18 adhesion to fibrinogen, ATPlite luminescence; Mn2+ added to activate the integrin | AID 1497 | inhibition, % at 10 µM | actives 0.54% (n = 93,000);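 active means primary inhibition of 50% or more at 10 µM, then 40% or more on retest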
Active calls of the source: *; · = no result shown. Compounds with a hit are over-represented: about 28% of the library has one in this group of screens.

SMILES | Mac1 fbg enh | CYP2C9 inhib | CYP2C19 inh | CYP2C9 act | CYP2C19 act | CD11b adhes inh
C=CCn1c(SCC(=O)Nc2cc(C)nn2-c2ccccc2)nnc1C1CCCCC1 | 8.5 | 42.3 | 66.2* | 0.6 | 0.3 | 14.0
Cc1nc(S(=O)(=O)c2ccc(Cl)cc2Cl)nc2c1CCC2 | · | -38.1 | 26.1 | 1.4 | 0.7 | ·
COc1ccc(NC(=S)NC(NC(=O)c2ccc(Cl)cc2Cl)C(Cl)(Cl)Cl)c([N+](=O)[O-])c1 (centres undefined) | -3.3 | 98.5* | 96.3* | 0 | 0 | 82.6*
O=C1C2C(C(=O)N1/N=C/c1cc(Br)cc([N+](=O)[O-])c1O)C1C=CC2C12CC2 (centres undefined) | -5.1 | 8.3 | 24.5 | 0.9 | 0.8 | 66.3*
CCOCCC(=O)Nc1cc(Cl)ccc1OC | 2.4 | -32.3 | 9.3 | 1.3 | 0.9 | 1.8
CC/C(=N\NS(C)(=O)=O)c1ccccc1 | 0.5 | -19.8 | 10.4 | 1.2 | 0.9 | 8.8
Cc1onc(-c2ccccc2)c1C(=O)Nc1ccc2c(c1)OCCO2 | -2.4 | 23.8 | 30.2 | 0.8 | 0.7 | 4.3
CN(CCCNC(=O)C1CCCN(S(=O)(=O)c2cnc[nH]2)C1)c1ccccc1 (centres undefined) | 1.8 | 76.6* | 88.7* | 0.2 | 0.1 | -10.6
O=C(CN1C(=O)CSC1=O)Nc1ccc(N2CCOCC2)cc1 | -3.8 | -17.4 | -24.8 | 1.2 | 1.2 | -7.9
CC(=O)NCCc1nc2ccccc2n1Cc1ccc(C)cc1 | 2.0 | 42.0 | 68.8* | 0.6 | 0.3 | -5.6
CC(C)Sc1nc2sc3c(c2c2nnc(SCC(=O)NCc4ccco4)n12)CCCC3 | 50.6 | 93.7* | 77.4* | 0.1 | 0.2 | -7.7
COc1ccc2[nH]c(=O)c(CN(Cc3cccs3)Cc3nnnn3Cc3ccccc3)cc2c1 | -2.8 | 13.4 | 5.0 | 0.9 | 0.9 | 8.6
CCOc1ccc(-n2c(=S)sc3c(=O)[nH]c(SCC(=O)N4CCC(C)CC4)nc32)cc1 | 3.2 | 97.1* | 17.3 | 0 | 0.8 | 0.5
COCCSc1nc2c(c(=O)[nH]c(=O)n2C)n1CCC(C)C | -0.3 | 32.8 | -4.6 | 0.7 | 1 | -18.7
Cc1c(Cl)c(C(=O)NNC(=S)Nc2ccccc2)nn1C | -5.0 | 21.4 | 77.7* | 0.8 | 0.2 | -0.9
Cc1cc(S(=O)(=O)Nc2cc(C)c(O)c(C)c2)c(C)s1 | 4.2 | 3.9 | 100.0* | 1 | 0 | 66.6
Cc1ccc(SC/C(O)=C(\C#N)c2nc3ccccc3s2)cc1 | -10.2 | 99.7* | 53.5* | 0 | 0.5 | 101.1*
Cc1ccc(O)c(C2=NOC(O)(C(F)(F)F)C2)c1 (centres undefined) | 2.5 | 17.2 | 68.0* | 0.8 | 0.3 | 10.9
COc1ccc(-n2nnnc2SCC(=O)c2ccc3c(c2)OCCO3)c(OC)c1 | 0.7 | -15.8 | -7.9 | 1.2 | 1.1 | 1.1
CCOc1cc(C2C(C#N)=C(N)OC(C)=C2C(C)=O)cc(Br)c1O (centres undefined) | 2.2 | 89.9* | 45.7 | 0.1 | 0.5 | 23.5
Cn1c(SCC(=O)NC2CCCC2)nnc1-c1ccc(S(=O)(=O)N2CCOCC2)cc1 | -2.4 | -5.2 | -4.3 | 1.1 | 1 | -4.2
N#Cc1nc(-c2cccs2)oc1NCC1CCCO1 (centres undefined) | · | 38.0 | 54.6* | 0.6 | 0.5 | ·
CCOC(=O)C(CCCOc1cccc(OC)c1)C(=O)OCC | 4.5 | 82.5* | 90.5* | 0.2 | 0.1 | -2.6
Cc1ccc(N(CC(=O)NCc2cccs2)S(=O)(=O)c2cccs2)cc1 | -1.7 | 74.3* | 95.9* | 0.3 | 0 | -25.3
C#CC(=O)N(c1cccc(OC)c1)C(C(=O)NC1CCCC1)c1cccs1 (centres undefined) | 0.9 | 23.8 | 57.3* | 0.8 | 0.4 | 14.4
SMILES | Mac1 fbg enh | CYP2C9 inhib | CYP2C19 inh | CYP2C9 act | CYP2C19 act | CD11b adhes inh
CCOC(=O)c1cnc(Nc2nc3ccccc3o2)nc1CSC(=S)N(CC)CC | 38.9 | · | · | · | · | -2.2
O=c1c(Cc2ccc(F)cc2)c(O)ccn1Cc1cccc(Cl)c1 | 6.8 | 16.0 | 20.9 | 0.8 | 0.8 | -22.2
c1ccn2c(SCc3cn4ccsc4n3)nnc2c1 | 0.8 | -2.8 | 20.3 | 1 | 0.8 | -17.8
C=CCNC(=O)C1CCN(S(=O)(=O)c2ccccc2)CC1 | 2.2 | -33.8 | 45.2 | 1.3 | 0.5 | -31.8
CCCCN(C)C/C(O)=C(\C#N)c1nc(-c2ccccc2)cs1 | -1.3 | -2.9 | 16.7 | 1 | 0.8 | -7.6
O=C(O)c1ccc2cccc(Cl)c2c1O | 6.6 | -4.8 | -11.2 | 1 | 1.1 | 2.4
